Records with an inconclusive call do not appear. Unmarked numbers belong to inactive results. Calls of active or inactive are those of the source. Calls follow the shape of the dose curve; as a rule, active = well fitted curve in the direction sought with a large enough effect; inconclusive = small, poorly fitted or top-dose-only effect, or another doubt; inactive = no such curve, though single readings can be large; an effect the other way counts as inactive or inconclusive.
assay: P-glycoprotein substrates identified in KB-3-1 adenocarcinoma cell line, qHTS therapeutic library screen (AID 1346986); conditions: KB-3-1 parental cells viability, CellTiter-Glo, 72 h; series mostly up to 44.5 µM; activity change, negative = cytotoxicity: at the top concentration; also: nearly all actives have a fitted effect of over 60% in size
How it was run: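 Cells seeded 500/well in DMEM/10% FCS; compounds pinned in dose-response; 72 h incubation; CellTiter-Glo added, 5 min, luminescence. KB-8-5-11 run ±tariquidar to test reversal of P-gp resistance.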

SMILES | outcome
CCC(Nc1ncnc2nc[nH]c12)c1nc2cccc(F)c2c(=O)n1-c1ccccc1 (centres undefined) | inactive
COc1cc(C(=O)OC[C@@]2(O)CO[C@@H](O[C@H]3[C@H](Oc4ccc(C(=O)O)cc4OC)O[C@H](CO)[C@@H](O)[C@@H]3O)[C@@H]2O)ccc1O | inactive [at 17.4 µM]
CCC(C)/C=C(C)/C=C/c1cc2c(cn1)C(=O)C(C)(OC(C)=O)C(O)=C2Cl (centres undefined) | inactive
CC(C)(C)NS(=O)(=O)c1cncc(-c2cc(F)c3nc(N)nn3c2)c1 | inactive
C=CC(C)(C)c1[nH]c2cc3c(cc2c1CC1NC(=O)C2=CCCN2C1=O)C=CC(C)(C)O3 (centres undefined) | inactive [at 17.4 µM]

assay: P-glycoprotein substrates identified in KB-8-5-11 adenocarcinoma cell line, qHTS therapeutic library screen (AID 1346987); conditions: KB-8-5-11 (P-gp overexpressing) viability, CellTiter-Glo, 72 h; series mostly up to 44.5 µM; activity change, negative = cytotoxicity: at the top concentration; also: nearly all actives have a fitted effect of over 65% in size; also: potency is read from the fitted curve at half-maximal effect; as to activity change, negative = cytotoxicity: % is scaled to controls: 0 for no effect and ±100 for the full control effect
How it was run: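 KB-8-5-11, a colchicine-selected P-gp-overexpressing KB-3-1 subline, was grown without colchicine for the assay. Cells were seeded at 500 cells/well, dosed in concentration-response and incubated 72 h at 37 degree C, 5% CO2. Viability was read by CellTiter-Glo luminescence.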

SMILES | activity change, negative = cytotoxicity | Potency | outcome
Cc1cc(NC(=O)Nc2ccc(F)c(F)c2)n(-c2ccccc2)n1 | -10.9% | – | –
COc1cc(-c2ncn(/C=C\C(=O)OC(C)C)n2)cc(C(F)(F)F)c1 | – | 259 nM (active) | –
CC(=O)CCC1=C(C)C(O[C@@H]2O[C@H](CO)[C@@H](O)[C@H](O)[C@H]2O)C(O)CC1(C)C (some centres undefined) | – | – | inactive
C=C[C@H]1C(O[C@@H]2O[C@H](CO)[C@@H](O)[C@H](O)[C@H]2O)OC=C2C(=O)N3CCc4c([nH]c5ccccc45)[C@H]3C[C@H]21 (some centres undefined) | – | – | inactive [at 17.3 µM]
CCC(Nc1ncnc2nc[nH]c12)c1nc2cccc(F)c2c(=O)n1-c1ccccc1 (centres undefined) | -4.15% | – | –
COC1CC(O[C@H]2CC[C@@]3(C)C(=CC[C@]4(O)C3[C@H](OC(C)=O)[C@@H](OC(=O)c3ccccc3)[C@]3(C)[C@@H](C(C)=O)CC[C@@]34O)C2)OC(C)C1OC1CC(OC)C(OC2CC(OC)C(OC3OC(C)C(OC4OC(CO)C(O)C(O)C4O)C(OC)C3O)C(C)O2)C(C)O1 (some centres undefined) | 1.94% [at 9.29 µM] | – | –
COc1cc2ncnc(Nc3ccc(F)c(Cl)c3)c2cc1NC(=O)/C=C/CN1CCCCC1 | – | 10300 nM (active) | –
C=C1CCC2C(C)(COC(C)=O)CCCC2(C)C1CCC(C)CC(=O)O (centres undefined) | 7.67% | – | –
O=C(/C=C\c1ccc(O)cc1)N[C@@H](Cc1ccc(O)cc1)C(=O)O | 1.87% | – | –
CN1CCc2nc(C(=O)N[C@@H]3C[C@@H](C(=O)N(C)C)CC[C@@H]3NC(=O)C(=O)Nc3ccc(Cl)cn3)sc2C1 | 9.48% | – | –
c1ccc(-c2ncc(CN3CCN(c4ncccn4)CC3)[nH]2)cc1 | -12% | – | –
O=[N+]([O-])c1cccc2[nH]c(CNc3nc(N4CCOCC4)nc4c3ncn4-c3ccsc3)nc12 | – | 103 nM (active) | –
CC(C)(C)c1ccc(S(=O)(=O)NCc2ccc(C(=O)Nc3cccnc3)cc2)cc1 | – | 1160 nM (active) | –
C[C@@H]([C@@H](O)c1ccc(O)cc1)N1CCC(O)(c2ccccc2)CC1 | -8.99% | – | –
OCC1OC(Oc2cc(O)cc(/C=C/c3ccc(O)cc3)c2)C(O)C(O)C1O (centres undefined) | 2.28% | – | –
Cc1ccc(S(=O)(=O)Cc2nc(-c3ccc(C(=O)NCc4cccnc4)cc3)oc2C)cc1 | – | 58 nM (active) | –
C[C@@H]1O[C@@H](O[C@H]2[C@H](OC(=O)[C@]34CCC(C)(C)C[C@H]3C3=CCC5[C@@]6(C)CC[C@H](O[C@@H]7O[C@H](C(=O)O)[C@@H](O)[C@H](O)[C@H]7O[C@@H]7O[C@H](CO)[C@H](O)[C@H](O)[C@H]7O)[C@@](C)(C=O)C6CC[C@@]5(C)[C@]3(C)C[C@H]4O)O[C@H](C)[C@H](O[C@@H]3O[C@H](C)[C@H](O)[C@H](O)[C@H]3O)[C@@H]2O)[C@H](O)[C@H](O)[C@H]1O[C@@H]1OC[C@@H](O)[C@H](O[C@@H]2O[C@H](CO)[C@@H](O)[C@H](O)[C@H]2O)[C@H]1O (some centres undefined) | – | – | inactive [at 5.11 µM]
COc1cc(C(=O)OC[C@@]2(O)CO[C@@H](O[C@H]3[C@H](Oc4ccc(C(=O)O)cc4OC)O[C@H](CO)[C@@H](O)[C@@H]3O)[C@@H]2O)ccc1O | 0.531% [at 17.3 µM] | – | –
CCC(C)/C=C(C)/C=C/c1cc2c(cn1)C(=O)C(C)(OC(C)=O)C(O)=C2Cl (centres undefined) | – | – | inactive
COC(=O)/C=C/C12COC(C)(C)C1C(O)C(OC(C)=O)C1(C)C2CCC2(C)C(c3ccoc3)OC(=O)C3OC321 (centres undefined) | 0.389% [at 17.3 µM] | – | –

SMILES | activity change, negative = cytotoxicity | Potency | outcome
NC(=O)c1cnc(NCCc2ccc(O)c(Cl)c2)nc1NCc1ccccc1 | – | 10300 nM (active) | –
CC(C)(C)NS(=O)(=O)c1cncc(-c2cc(F)c3nc(N)nn3c2)c1 | 6.93% | – | –
Cc1[nH]c2ccccc2c1CCNC(=O)c1ccccc1F | -4.47% | – | –
CC12CCC(OC3OC(CO)C(O)C(OC4OC(CO)C(O)C(O)C4O)C3O)CC1=CCC1C2CCC2(C)/C(=C3/COC(=O)C3)CCC12O (centres undefined) | -2.53% [at 17.3 µM] | – | –
C=CC(C)(C)c1[nH]c2cc3c(cc2c1CC1NC(=O)C2=CCCN2C1=O)C=CC(C)(C)O3 (centres undefined) | -16.8% [at 17.3 µM] | – | –
Cc1nc2sc(C(=O)NCc3ccncc3)c(N)c2c(C)c1Cl | -28.6% | – | –
CS(=O)(=O)N(CC(=O)NCC1CC1)c1cc(C(F)(F)F)ccc1Cl | -5.71% | – | –
Cc1cc(-c2cc(O)ccc2Cl)cc2nnc(Nc3ccc(OCCN4CCCC4)cc3)nc12 | – | 4610 nM (active) | –
COc1cc(C(=O)OC[C@H]2O[C@@H](Oc3ccccc3/C=C/C(=O)O)[C@H](O)[C@@H](O)[C@@H]2O)cc(OC)c1OC | 5.19% [at 17.3 µM] | – | –
Cc1cccc(C)c1-n1c(=O)c2cnc(Nc3ccc(N4CCN(C)CC4)cc3)nc2n2c3ccccc3nc12 | – | 920 nM (active) | –
O=C(OC[C@H]1O[C@H](O[C@]2(CO)O[C@H](CO)[C@@H](O)[C@@H]2O)[C@H](O)[C@@H](O)[C@@H]1O)c1ccccc1 | – | – | inactive [at 17.3 µM]
O=C(Nc1ccc(S(=O)(=O)Nc2nccs2)cc1)C(c1ccccc1)c1ccccc1 | 7.58% | – | –
CCOCCn1nc(CC)c2nc(N3CCC(C(=O)O)CC3)nc(Nc3cc(C)ccn3)c21 | -25% | – | –
NC(=O)c1cccc2cn(-c3ccc(C4CCCNC4)cc3)nc12 (centres undefined) | -23.4% | – | –
O=C(NCc1ccccn1)Nc1nnc(-c2ccco2)o1 | -3.61% | – | –
Cc1ccccc1C#Cc1ccc(CCC(=O)O)cc1 | -7.83% | – | –
CC(=O)C1=C(C)N(c2cccc(C(F)(F)F)c2)C(=O)N[C@H]1c1ccc(C#N)nc1 | -2.98% [at 9.29 µM] | – | –
COCC1OC(OC(C)(C)C2CCC3(C)C=C(C4CCC5C4(C)CC(O)C4OC(C(C)(C)OC6OC(CO)C(O)C(O)C6NC(C)=O)CCC45C)CCC3O2)C(NC(C)=O)C(O)C1O (centres undefined) | – | – | inactive [at 9.29 µM]
CC(C)CC(=O)OC1OC=C(CO[C@@H]2O[C@H](CO)[C@@H](O)[C@H](O)[C@H]2O)C2CC(O)C(O)(CO)C12 (some centres undefined) | 8.74% [at 17.3 µM] | – | –

From PubChem BioAssay (NCATS)
